Lassa entry inh: qHTS for Inhibitors of binding or entry into cells for Lassa Virus | Lassa virus pseudotype entry inhibition, cell reporter | Potency, µM (series often up to 37.9 µM), for the others: at the highest dose activity change, negative = inhibition, usual class: inhibitors | 300,000 compounds, 1.2% hits | AID 540256, 2011; calls by dose curve; tested in HEK293 cells; further: potency means the concentration at half of the fitted maximal effect; nearly all actives have a fitted effect of over 50% in size
Vaccinia Venus: qHTS for Stage-Specific Inhibitors of Vaccinia Orthopoxvirus: Venus Reporter Primary qHTS; Vaccinia virus Venus reporter expression, fluorescence; 330,000 compounds, 0.46% hits; Potency, µM (doses to about 36.5 µM), for inactives: at the top dose activity change, negative = inhibition, hits mostly inhibitors; calls by dose curve; tested in A549 cells; further: potency means the concentration at half of the fitted maximal effect; nearly all actives have a fitted effect of over 30% in size
HCV inhibitor: qHTS Assay for Inhibitors of Hepatitis C Virus (HCV) | Huh7.5.1 HCVcc-Cre infection, luciferase reporter, 44 h | 340,000 compounds, 3.4% hits | Potency, µM (highest dose often 41.8 µM), without a hit: at the highest dose activity change, negative = inhibition, usual class: inhibitors; active means well fitted inhibition curve with a large enough effect; inconclusive means small, poorly fitted or top-dose-only effect, or another doubt; inactive means no such curve, though single readings can be large or run the other way; further: potency means the concentration at half of the fitted maximal effect
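Seed cells (1,000/well) for 4 h; treat with compound and infect with HCVcc-Cre, moi about 0.5. Incubate 44 h, then detect luciferase activity.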
HCMV inh: qHTS Assay for inhibitors of the human cytomegalovirus (HCMV). HFF cells, HCMV-luciferase reporter, 72 h; active compounds read low. activity change, negative = inhibition, % at 57.5 µM. 410,000 compounds, 4.5% hits. AID 1259415, 2018; in the data active means activity change below about -60%; inconclusive means no clear call, values can overlap the other calls; inactive means above about -39%
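Two-dose cell screen: HFF monolayers treated with compounds and infected with luciferase-expressing HCMV at 1 PFU/cell, 72 h at 37C, then lysed for luciferase measurement.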
MARV entry inh: qHTS for inhibitors of binding or entry into cells for Marburg Virus | Marburg virus pseudotyped entry inhibition, cell reporter | Potency, µM (series often up to 37.8 µM), for inactives: top-dose activity change, negative = inhibition, actives largely listed as inhibitors | 300,000 compounds, 1.8% hits; calls by dose curve; tested in HEK293 cells; further: potency means the concentration at half of the fitted maximal effect
VACV mCherry inh: qHTS for Stage-Specific Inhibitors of Vaccinia Orthopoxvirus: mCherry Reporter Primary qHTS; Vaccinia virus mCherry reporter infection, fluorescence; Potency, µM (titrated, usually from 36.5 µM), without a hit: top-dose activity change, negative = inhibition, actives largely listed as inhibitors; 310,000 compounds, 0.63% hits; AID 720579, 2013; calls by dose curve; tested in A549 cells; further: potency means the concentration at half of the fitted maximal effect; nearly all actives have a fitted effect of over 35% in size
Numbers without * were called inactive; i = inactive; ? = inconclusive; · = no result given; [ ] = dose if it differs, or a comment. This is a sample that favours compounds with a hit; in the whole collection about 7.8% have one here. On the % scale 0 is the no-effect control and ±100 the full control effect.

SMILES | Lassa entry inh | Vaccinia Venus | HCV inhibitor | HCMV inh | MARV entry inh | VACV mCherry inh
CN(/N=C\c1ccc(O)c(O)c1)c1nc(-c2ccccc2)cc(-c2ccccc2)n1 | ? | ? | 11µM* | 94 | ? | ?
CCCCCCCCCCOC(=O)Cn1c(COc2cccc(C)c2)[n+](C)c2ccccc21 | -17%[46.1 µM] | ? | ? | -37 | ? | -4%
Cc1[nH]nc2nc(SCC(=O)NCCC3=CCCCC3)n(-c3ccc(Br)cc3)c(=N)c12 | · | · | ? | -78* | · | ·
CCCCCCCCCC[n+]1ccc(/C=C/c2c[nH]c3ccccc23)c2ccccc21 | · | i | · | · | · | i
COc1cccc(/C=C/c2nc(C#N)c(N3CCCCC3)o2)c1 | -18%[46.1 µM] | 1% | · | -8 | 1%[46.1 µM] | 2%
CCCCC(=NCCc1c(C)[nH]c2ccccc12)C1=C(O)CC(c2ccccc2)CC1=O (stereo not drawn) | 8.9µM* | -21% | ? | 12 | ? | -17%
O=C(NCCCN1CCN(c2ccc(F)cc2)CC1)c1ccc2nc(Cc3ccccc3)oc2c1 | -16%[46.1 µM] | -27% | · | ? | · | -25%
CC(C)CON=C1C[C@@H](O)[C@@H](O)[C@@H]2[C@H]3C(=O)N(Cc4ccc5c(c4)OCO5)C(=O)[C@@H]3CC[C@@H]12 | · | · | · | · | -30%[14.2 µM] | ·
CC(/C=N/NC(=O)c1n[nH]c2c1CCC2)=C\c1ccccc1 | ? | · | ? | -88* | ? | ·
CNc1cc(C(=O)O)nc2ccccc12 | · | -10% | · | · | · | 36%
COC(=O)C1C(=O)C2=C(CC1C)NC(C)=C(C(=O)OCCOc1ccccc1)C2c1ccc(C)o1 (stereo not drawn) | ? | -5% | 13µM* | -4 | ? | -19%
COc1nc(-c2ccc(C)cc2)ccc1-c1noc(-c2cccnc2)n1 | 8% | -8% | 4% | 0 | 7% | -14%
COc1cccc(OCc2cc(C(=O)NCc3cnc4ccccn34)no2)c1 | · | · | 8.9µM* | ? | · | ·
C/C(CC(=O)N1CCN(C=O)CC1)=N\NC(=O)c1ccc([N+](=O)[O-])cc1 | · | · | 10% | -34 | · | ·
O=[N+]([O-])c1ccc(O)c(/C=N/Nc2ccc(Cl)nn2)c1 | ? | ? | 4µM* | -101* | 0.13µM* | 1.1µM*
C/C(=N/Nc1nc(C)cc(C)n1)c1ccc(Br)cc1 | -10%[46.1 µM] | -13% | ? | ? | ? | i
CC(=O)Nc1cc([N+](=O)[O-])ccc1N1CCOCC1 | -5% | 1% | 4% | -22 | 11%[46.1 µM] | i
COc1ccc(C(=O)NN/C=C/C(=O)c2ccc(Br)cc2)cc1 | · | -16% | · | 49 | · | -6%
CCOc1c(Cl)cc(CNc2ccc(N3CCCC3)cc2)cc1OC | ? | -26% | -7% | -65* | ? | -15%
CCOC(=O)c1c(NC(=O)c2ccc(S(=O)(=O)N3CCC(C)CC3)cc2)sc2c1CCN(CC)C2 | -1%[46.1 µM] | ? | · | -82* | · | -29%
O=c1[nH]cnc2c1[nH]c(=S)n2C1O[C@@H](CO)[C@H](O)[C@@H]1O (stereo partly drawn) | · | -6% | · | · | · | 34%
Cc1cc(C)nc(SCC(=O)Nc2ccc(N3CCOCC3)c(Cl)c2)n1 | ? | ? | 7.9µM* | -31 | ? | ·
Cc1ccc(NC(=O)c2sc3ccccc3c2Cl)nc1 | 5.8µM* | -11% | -14% | 15 | ? | -15%
COc1cccc(/C=N/NC(=O)c2[nH]c(C)c(C(=O)N/N=C/c3cccc(OC)c3)c2C)c1 | -4% | -12% | 10µM* | 153 | ? | -17%
Cn1c(=O)[nH]c(=O)c2c1nc(CN1CCN(c3ccccc3)CC1)n2Cc1c(F)cccc1Cl | -8%[46.1 µM] | -9% | · | ? | -1%[46.1 µM] | -7%
SMILES | Lassa entry inh | Vaccinia Venus | HCV inhibitor | HCMV inh | MARV entry inh | VACV mCherry inh
COC(=O)c1sc(NC(=O)c2ccc([N+](=O)[O-])o2)c(C#N)c1C | · | · | 11µM* | 0 | 6% | ·
Cc1ccccc1NC(=O)CCl | · | · | -17% | -2 | · | ·
CCOC(=O)N1CCN(Cc2nc3cc(NC(=O)c4ccc([N+](=O)[O-])cc4)ccc3n2C(C)C)CC1 | 1%[46.1 µM] | ? | · | -83* | ? | ?
Cc1nc2c(sc(=S)n2Cc2ccco2)c(=O)n1CC(=O)Nc1ccccc1F | · | 0%[7.34 µM] | ? | 11 | · | -3%[7.34 µM]
O=C(CN1C(=O)/C(=C/c2ccccc2)SC1=S)N1CCN(CCc2ccccn2)CC1 | ? | -15% | ? | -90* | ? | -12%
Cn1c2ccccc2c(=O)c2c(=O)n(C3CCCCC3)c(-c3ccco3)nc21 | 4% | -15% | ? | -63* | ? | -8%
C/C(=N\Nc1nc(C)cc(-c2ccccc2)n1)c1ccccc1 | ? | -14% | 16µM* | ? | ? | i
COc1cc2nc(N3CCCN(C)CC3)nc(N3CCN(C)CC3)c2cc1OC | · | ? | · | · | · | -28%
CCC(C)(C)n1nnnc1CN(Cc1ccco1)Cc1cc2cc3c(cc2[nH]c1=O)OCO3 | -30% | -5% | 15% | · | ? | -14%
CCCCc1ccc(NC(=O)CSc2nc3ccccc3nc2N2CCCCC2)cc1 | 8%[46.1 µM] | -9% | · | -6 | 2%[46.1 µM] | -8%
CC(=O)c1cccc(NC(=O)C(=O)Nc2cccc3ccccc23)c1 | -28% | -9% | -15% | -60* | ? | -8%
CCCCNC(=O)Cn1c(SCc2cccc(C)c2)nc2ccncc21 | · | 5% | · | · | · | 40%
Cc1cccc(C(=O)Nc2c(C(=O)NCc3ccc(Cl)cc3)sc3nc(C)cc(C)c23)c1 | ? | -5%[7.34 µM] | · | -75* | ? | -15%[7.34 µM]
CC(C)Cc1nc(SCC(=O)NCC2CCCO2)c2c(=O)n(C)c(=O)n(C)c2n1 (stereo not drawn) | · | · | -12% | -78* | · | ·
COC(=O)[C@@H]1[C@@H](C(=O)OC)C2(c3ccccc3-c3ccccc32)N(c2ccc(Cl)cc2)N1C#N | ? | ? | 1.8µM* | -82* | 10µM* | ?
COc1ccc(C(=O)N/N=C/c2sc(N3CCOCC3)nc2-c2ccccc2)cc1OC | -25% | -4% | ? | 35 | -30% | -11%
CC1(C(=O)NS(=O)(=O)c2cccs2)CCN1C(=O)CC(c1ccccc1)c1ccccc1 (stereo not drawn) | · | · | · | 7 | · | ·
COc1ccccc1CN1CCOc2ccc(CN3CCCCC3CO)cc2C1 (stereo not drawn) | · | -26% | · | · | · | -24%

Screens (PubChem)
